KB-V1 MDR tox = KB-V1 MDR subline cytotoxicity; 400,000 compounds, 3.4% hits; Potency, µM (series often up to 46.1 µM), usual class: cytotoxic; KB-V1 MDR cells viability, CellTiter-Glo, 72 h; AID 1347076; also: nearly all actives have a fitted effect of over 60% in size
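KB-V1 cells (P-gp-expressing MDR subline of KB-3-1) in phenol-red-free DMEM with 10% FBS were exposed to library compounds over a concentration series for 72 h at 37 degrees C. Viability read by CellTiter-Glo luminescence; concentration-effect curves fitted after normalization.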
DT40 TDP1 no CPT = qHTS for Inhibitors of human tyrosyl-DNA phosphodiesterase 1 (TDP1): qHTS in cells in absence of CPT; DT40 Tdp1-/- hTDP1 cells, no CPT, ATP luminescence, 48 h; AID 686978, 2013; 420,000 compounds, 15% hits; Potency, µM (titrated, usually from 46.2 µM), actives largely listed as inhibitors; also: nearly all actives have a fitted effect of over 55% in size
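Seeded 400 DT40-hTDP1 cells/well (vehicle DMSO, no 20 nM CPT); pinned compounds; ≥48 hr at 37 °C; CellTiter-Glo luminescence as viability measure.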
KB-3-1 cytotox = KB-3-1 parental cell cytotoxicity. Potency, µM (series often up to 46.1 µM), actives largely listed as cytotoxic. 400,000 compounds, 1.4% hits. AID 1347075. KB-3-1 viability, CellTiter-Glo ATP luminescence, 72 h; also: nearly all actives have a fitted effect of over 60% in size
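Parental KB-3-1 viability, qHTS format: 72 h compound exposure, 37 °C; CellTiter-Glo; media-only wells and DMSO plates as controls; concentration-effect fits on corrected data.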
HT1080 IDH1KD tx = HT-1080 IDH1 knockdown cell toxicity (counter line); HT-1080 IDH1 knockdown viability, ATP luminescence, 48 h; Potency, µM (highest dose often 46.1 µM), hits mostly cytotoxic; 360,000 compounds, 2% hits; AID 686971
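Cytotoxicity counter-line: IDH1KD HT-1080, 48 h, CellTiter-Glo. Curves classed by r2, magnitude and activity.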
HT1080-NT tox = kills 2HG-producing HT-1080-NT fibrosarcoma cells | Potency, µM (highest dose often 46.1 µM), usual class: cytotoxic | HT-1080-NT fibrosarcoma viability, CellTiter-Glo ATP luminescence, 48 h | AID 686970 | 360,000 compounds, 1.6% hits;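 also: NT is the 2HG producing partner of a matched IDH1 knockdown line; nearly all actives have a fitted effect of over 55% in size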
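Toxicity toward the 2HG-producing NT line was scored as %Activity, normalised to DMSO and no-cell wells, from CellTiter-Glo luminescence after 48 hours' treatment.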
TDP1 cell CPT = DT40-hTDP1 cell growth loss with CPT; chicken DT40 Tdp1-/-;hTDP1 cells + 20 nM CPT, ATP luminescence, 48 h; Potency, µM (top dose mostly 46.2 µM), usual class: inhibitors; 420,000 compounds, 12% hits; AID 686979; also: nearly all actives have a fitted effect of over 55% in size
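Chicken DT40 Tdp1-/- cells stably complemented with human TDP1 were seeded at 400 cells/well in medium containing 20 nM camptothecin, exposed to pin-transferred compounds, and grown at 37 °C for at least 48 hr. Viability was read as ATP luminescence.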
Hits are given with their value; i = inactive; ? = inconclusive; nt = no result shown; [ ] = dose if it differs, or a comment. In the library only some 19% were active in any assay of this set; here they are far more common. Calls follow the shape of the dose curve; as a rule, active = well fitted curve in the direction sought with a large enough effect; inconclusive = small, poorly fitted or top-dose-only effect, or another doubt; inactive = no such curve, though single readings can be large; an effect the other way counts as inactive or inconclusive.

SMILES	KB-V1 MDR tox	DT40 TDP1 no CPT	KB-3-1 cytotox	HT1080 IDH1KD tx	HT1080-NT tox	TDP1 cell CPT
Cn1c(SCc2ccccc2)nnc1-c1ccc(O)cc1	i	i	i	i	i	i
CC(=O)c1ccc(N(C(=O)CNC(=O)c2ccco2)C(C(=O)NC2CCCC2)c2cccnc2)cc1 (centres undefined)	i	i	i	i	i	i
COc1ccc2oc(=O)c(C(=O)Nc3ccc(C(=O)O)cc3)cc2c1	i	i	i	nt	nt	i
CC(C)Oc1ccc(CNC(=O)c2ccc(CN3CC(=O)N4CCCCC4C3=O)cc2)cc1 (centres undefined)	i	i	i	nt	nt	i
O=C(Nc1cccc2cccnc12)c1ccc(-c2cccc(Cl)c2)o1	i	?	i	nt	nt	i
COc1ccc2cc(C)c3nnc(SCC(=O)Nc4nc(-c5ccc(F)cc5)cs4)n3c2c1	?	23µM	?	i	i	21µM
CCc1nc2ccc(C(=O)NCc3ccc(OC)cc3)cn2c1N(C)Cc1ccc(OC)cc1	i	21µM	i	i	i	?
Cc1ccc(S/C=C\C(=O)c2ccccc2)cc1	?	21µM	i	13µM	22µM	21µM
CCCN(CCC)Cc1c(C(=O)N/N=C/C(C)=C\c2ccco2)nnn1-c1nonc1N	?	16.4µM	i	?	i	20.6µM
O=[N+]([O-])c1cc([N+](=O)[O-])c2c(=Nc3ccccc3)n(-c3ccccc3)n(O)c2c1	i	10.3µM	i	?	?	3.26µM
Cc1ccc2oc(=O)c3cc(C(=O)NCCCOC(C)C)sc3c2c1	i	i	i	nt	nt	i
CCOc1cc2sc(N3CCC(C(=O)Nc4ccc(C)cc4C)CC3)nc2cc1Br	i	20.6µM	i	nt	nt	7.31µM
Cn1c(=O)c2c(nc(CN3CCN(C(=O)c4ccco4)CC3)n2CC(=O)C(C)(C)C)n(C)c1=O	i	i	i	i	i	i
O=C(c1ccc(N2CCCC2)c([N+](=O)[O-])c1)N1CCN(S(=O)(=O)c2ccccc2)CC1	i	?	i	i	i	i
Cc1ccc(CCC(=O)Nc2ccc(Br)cc2)o1	i	?	i	i	i	?
COc1ccc(CCC(=O)N2CCCC(Nc3ccc(C)c(C)c3)C2)cc1OC (centres undefined)	i	?	i	i	i	?
CNC(=O)/C(C#N)=C/c1ccc(-c2nc3ccccc3s2)o1	i	?	i	i	i	i
Cc1nc(SCC(=O)NCC2CCCO2)c2c3c(sc2n1)CCC3 (centres undefined)	nt	i	nt	i	i	i
CC1(C(=O)Nc2ccccc2)CCN1C(=O)CCc1ccc(Cl)cc1Cl (centres undefined)	i	21µM	i	i	i	?
OC(c1ccc(Cl)cc1)c1ncc(-c2ccc(Oc3ccccc3)cc2)[nH]1 (centres undefined)	i	21µM	?	23µM	23µM	21µM
O=C(C1CCN(S(=O)(=O)c2cccs2)CC1)N1CCN(c2ccccc2O)CC1	i	?	?	i	i	15µM
COc1cccc(NC(=O)Cn2nc(N3CCN(c4ccccc4)CC3)ccc2=O)c1	i	?	i	nt	nt	?
COc1ccc(-c2cc3nc(NCc4ccc(NC(C)=O)cc4)n(C)c(=O)c3s2)cc1OC	i	i	i	i	i	i
S=C(Nc1ccccc1)N1CCN(C/C=C/c2ccccc2)CC1	i	?	i	i	i	i
COc1cc(CNc2ccccc2SC)cc(OC)c1OC	?	21µM	i	?	i	21µM
SMILES	KB-V1 MDR tox	DT40 TDP1 no CPT	KB-3-1 cytotox	HT1080 IDH1KD tx	HT1080-NT tox	TDP1 cell CPT
COC(=O)C[C@@H]1CC[C@H](NS(=O)(=O)c2cccc(F)c2)[C@@H](CO)O1	i	i	i	i	i	i
O=C(CSc1nc2ccccc2c(=O)[nH]1)N1CCN(c2ccccc2F)CC1	?	18.4µM	i	i	i	?
COc1cccc2nccc(/C=C/c3ccc(N(C)C)cc3)c12	?	12.6µM	?	nt	nt	31.6µM
CCOC(=O)c1ccc(NC(=S)NCCc2ccccc2F)cc1	?	23µM	i	i	i	?
CC(C)c1ccc(/C=C2\C=Cc3ccccc32)cc1	i	?	i	nt	nt	?
Cc1ccccc1OCCSc1nnc(-c2ccc([N+](=O)[O-])cc2)o1	i	i	i	nt	nt	i
COc1cccc(CN(C)C(=O)c2cc(COc3c(F)cccc3F)on2)c1	i	i	i	i	i	i
O=C(O)CCC(=O)NCCn1c(-c2ccccc2)csc1=Nc1ccccc1	i	i	i	i	i	i
CCOc1ccccc1NC(=O)c1c(NCc2sccc2C)sc2c1CCCCC2	i	15µM	i	nt	nt	8.2µM
O=C(NCc1ccccc1Cl)C1CCCN(S(=O)(=O)c2cccc3nsnc23)C1 (centres undefined)	?	?	i	i	i	?
O=C(COC(=O)c1c[nH]c(=O)[nH]c1=O)Nc1ccccc1Br	i	i	i	i	i	i
COc1ccc(CC(=O)NCc2ccc(-n3cccc3)cc2)cc1OC	8.2µM	2.3µM	4.1µM	1.8µM	4.6µM	2.3µM
CCN(CC)C(=O)c1cccc(-c2csc(C(C)(NC(C)=O)c3ccccc3)n2)c1 (centres undefined)	i	?	i	i	i	?
COc1ccc(-c2cnc(C(O)c3ccc(-c4ccccc4)cc3)[nH]2)cc1 (centres undefined)	i	?	i	i	i	?
CCc1ccc2c(c1)C1(NN=C(c3ccc(C)cc3)S1)C(=O)N2 (centres undefined)	?	8.2µM	?	20.6µM	?	16.4µM
COc1ccccc1N1CCN(Cc2nc(-c3ccc(F)cc3)oc2C)CC1	i	18.4µM	i	i	i	?
CN(CC(=O)Nc1ccc(S(=O)(=O)N2CCCC2)cc1)Cc1c(F)cccc1Cl	7.3µM	16µM	?	i	i	15µM
O=C(c1ccc(Br)cc1)N(Cc1nc2ccccc2c(=O)[nH]1)C1CCCC1	?	18µM	16µM	23µM	?	?
CN1C/C(=C/c2ccccc2[N+](=O)[O-])C(=O)/C(=C\c2ccccc2[N+](=O)[O-])C1	i	0.92µM	?	3.7µM	2.9µM	0.52µM
Cc1ccc(CNc2ccc3nnc(-c4ccccc4)n3n2)cc1	i	2.3µM	i	i	i	3.7µM
COC(=O)c1sccc1S(=O)(=O)N(CC(=O)NCc1ccc(C)cc1)c1ccc(C)c(C)c1	i	i	i	nt	nt	?

Screening results from PubChem BioAssay.
